Consider eleven compounds from PubChem BioAssay (EPA / NIEHS).

A short description of assay [1]: ATG_TAL_CIS: Attagene CIS-FACTORIAL HepG2 Assay for human TAL Basal Promoter (AID 2282966; active = hit-call score of the fitted dose curve at least 0.9, where 1 is the maximum; inactive = score below 0.9;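 also: background control endpoint measuring basal TAL promoter reporter mRNA not a specific factor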). The note with it: HepG2 Attagene cis-factorial TAL promoter reporter; actives raise or lower the signal. An outline of the steps: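 After 24 hours of chemical exposure, transfected HepG2 cells yielded RNA that was converted to 6-FAM-labelled, HpaI-digested reporter fragments for capillary electrophoresis. Values derive from bidirectional fitting against DMSO controls.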

Assay [2] in a line: ATG_TGFb_CIS: Attagene CIS-FACTORIAL HepG2 Assay for human Transforming Growth Factor (TGF) (AID 2282967; active = hit-call score of the fitted dose curve at least 0.9, where 1 is the maximum; inactive = score below 0.9). The note with it: HepG2 Attagene CIS TGFb reporter, mRNA transcription; actives raise or lower the signal. The method in brief:
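HepG2 cells transiently transfected with cis-promoter-driven multiple reporter units measure endogenous TF activity; reporter mRNA quantified at 24 h by RT-PCR, FAM labeling, HpaI digestion and capillary electrophoresis. Bidirectional fit vs DMSO.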

Assay [3] is described as follows: ATG_VDRE_CIS: Attagene CIS-FACTORIAL HepG2 Assay for human Vitamin D Receptor Element (VDRE) (AID 2282968; active = hit-call score of the fitted dose curve at least 0.9, where 1 is the maximum; inactive = score below 0.9). The note with it: HepG2 VDRE cis-reporter transcription, actives raise or lower the signal. An outline of the steps: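 Readout is VDRE-driven reporter mRNA reflecting endogenous factor activity in human HepG2 cells, sampled 24 h post-dose. Quantification used labelled RT-PCR products separated by capillary electrophoresis; bidirectional analysis relative to DMSO.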

Assay [4] has as its target X-box-binding protein 1 (Homo sapiens) (UniProt P17861). The experiment in a line: ATG_Xbp1_CIS: Attagene CIS-FACTORIAL HepG2 Assay for human X-box Binding Protein 1 (XBP1) (AID 2282972; active = hit-call score of the fitted dose curve at least 0.9, where 1 is the maximum; inactive = score below 0.9). The note with it: HepG2 XBP1 cis-element reporter, Attagene multiplex; actives raise or lower the signal. An outline of the steps: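 Read-out: fluorescent reporter mRNA fragments resolved by capillary electrophoresis after RT-PCR. Human HepG2 liver cells carried transfected cis-promoter reporter units and were exposed to chemicals for 24 hours. Gain or loss of signal fitted relative to DMSO baseline.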

Assay [5] has as its target Bile acid receptor (Homo sapiens) (UniProt Q96RI1). The experiment in a line: ATG_FXR_TRANS: Attagene TRANS-FACTORIAL HepG2 Assay for Farnesoid X Receptor (FXR) (AID 2282979).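 Also: hits raise reporter mRNA above DMSO so AC50 marks FXR activation.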 The note with it: HepG2 Attagene TRANS FXR-GAL4 reporter transcription. An outline of the steps:
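Transient transfection of HepG2 with multiplexed GAL4-UAS reporter units; exogenous FXR-GAL4 chimera. Dose 24 h → TriZol RNA → oligo(dT) RT → PCR, 6-FAM primer extension, HpaI cut → CE. Gain vs DMSO.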

For assay [6], the target named is Oxysterols receptor LXR-alpha (Homo sapiens) (UniProt Q13133). The assay can be described thus: ATG_LXRa_TRANS: Attagene TRANS-FACTORIAL HepG2 Assay for human Liver X Receptor alpha (LXRa) (AID 2282980). The note with it: HepG2 Attagene TRANS reporter, LXRa transactivation. The method in brief:
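Transfect HepG2 with GAL4-UAS multiplex reporter constructs (TRANS format, chimeric receptor-GAL4); treat 24 h; extract RNA, reverse-transcribe, PCR-amplify, FAM-label, HpaI-digest; resolve fragments by capillary electrophoresis. Upward response vs DMSO.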

The target in assay [7] is Oxysterols receptor LXR-beta (Homo sapiens) (UniProt P55055). The assay can be described thus: ATG_LXRb_TRANS: Attagene TRANS-FACTORIAL HepG2 Assay for human Liver X Receptor beta (LXRb) (AID 2282981). The note with it: HepG2 Attagene TRANS GAL4-LXRb reporter, mRNA. The method in brief:
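After 24 h chemical treatment of transfected HepG2 cells carrying exogenous NR-Gal4 chimeras, reporter mRNA was quantified by fluorescent RT-PCR and capillary electrophoresis; activity taken as increase over DMSO controls.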

Assay [8] deals with Hepatocyte nuclear factor 4-alpha (Homo sapiens) (UniProt P41235). The assay can be described thus: ATG_HNF4a_TRANS: Attagene TRANS-FACTORIAL HepG2 Assay for human Hepatocyte Nuclear Factor 4 alpha (HNF4a) (AID 2282982). The note with it: HepG2 HNF4a transactivation reporter, mRNA readout. An outline of the steps:
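Activity of an exogenous HNF4a–Gal4 fusion scored as induced GAL4-UAS reporter transcripts after 24 h chemical exposure of transfected human HepG2 cells. Read-out via RT-PCR with 6-FAM labelling and capillary electrophoresis; rise over DMSO baseline.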

Assay [9] can be described thus: ATG_M_06_TRANS: Attagene TRANS-FACTORIAL HepG2 Assay for M06 Transcription Factor (Internal Marker) (AID 2282983).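 As to AC50: potency for rise in reporter mRNA above DMSO baseline.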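 As to outcome: reporter transcript level by RT-PCR then capillary electrophoresis fluorescence.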 The note with it: HepG2 Attagene TRANS M06 internal marker reporter. The method in brief: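 Background control endpoint: reporter mRNA from transiently transfected HepG2 after 24 h dosing, detected by RT-PCR with capillary electrophoresis fluorescence. Analysed for gain versus DMSO.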

Assay [10] has as its target Transcriptional activator Myb (Homo sapiens) (UniProt P10242). The experiment in a line: ATG_Myb_CIS: Attagene CIS-FACTORIAL HepG2 Assay for human Myeloblastosis (Myb) Proto-Oncogene Transcription Factor (AID 2282986; active = hit-call score of the fitted dose curve at least 0.9, where 1 is the maximum; inactive = score below 0.9). The note with it: HepG2 Attagene CIS-FACTORIAL Myb reporter transcription; actives raise or lower the signal. The method in brief:
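Transiently transfected HepG2 cells carrying a multiplexed cis-promoter reporter set report endogenous Myb activity after 24 h compound exposure. Reporter mRNA is read by RT-PCR with capillary electrophoresis of fluorescent products, fitted bidirectionally against DMSO.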

Assay [11] deals with Nuclear respiratory factor 1 (Homo sapiens) (UniProt Q16656). The assay can be described thus: ATG_NRF1_CIS: Attagene CIS-FACTORIAL HepG2 Assay for human Nuclear Respiratory Factor 1 (NRF1) Orphan Gene (AID 2282987; active = hit-call score of the fitted dose curve at least 0.9, where 1 is the maximum; inactive = score below 0.9). The note with it: HepG2 NRF1 cis-element reporter, Attagene multiplex; actives raise or lower the signal. An outline of the steps:
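HepG2 cells transiently transfected with multiple cis-regulated reporter units, exposed 24 h. Reporter mRNAs measured by RT-PCR, fluorescent labelling, HpaI digestion and capillary electrophoresis; bidirectional fitting against DMSO.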

The target of assay [12] is Glucocorticoid receptor (Homo sapiens) (UniProt P04150). The assay can be described thus: ATG_GR_TRANS: Attagene TRANS-FACTORIAL HepG2 Assay for human Glucocorticoid Receptor (GR) (AID 2282978).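 Also: activators score as hits since higher reporter transcript over DMSO is fitted.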 The note with it: HepG2 Attagene TRANS GR reporter, mRNA transcription. The method in brief: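 HepG2 cells transiently transfected with GAL4-UAS reporter units and exogenous GR-Gal4 chimera, dosed 24 h. Reporter mRNA by RT-PCR, FAM labeling, HpaI digest and capillary electrophoresis; gain-of-signal fit versus DMSO.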
Chain of Glucocorticoid receptor (Homo sapiens) (P04150 whole entry, looked up, the tested form may be a part): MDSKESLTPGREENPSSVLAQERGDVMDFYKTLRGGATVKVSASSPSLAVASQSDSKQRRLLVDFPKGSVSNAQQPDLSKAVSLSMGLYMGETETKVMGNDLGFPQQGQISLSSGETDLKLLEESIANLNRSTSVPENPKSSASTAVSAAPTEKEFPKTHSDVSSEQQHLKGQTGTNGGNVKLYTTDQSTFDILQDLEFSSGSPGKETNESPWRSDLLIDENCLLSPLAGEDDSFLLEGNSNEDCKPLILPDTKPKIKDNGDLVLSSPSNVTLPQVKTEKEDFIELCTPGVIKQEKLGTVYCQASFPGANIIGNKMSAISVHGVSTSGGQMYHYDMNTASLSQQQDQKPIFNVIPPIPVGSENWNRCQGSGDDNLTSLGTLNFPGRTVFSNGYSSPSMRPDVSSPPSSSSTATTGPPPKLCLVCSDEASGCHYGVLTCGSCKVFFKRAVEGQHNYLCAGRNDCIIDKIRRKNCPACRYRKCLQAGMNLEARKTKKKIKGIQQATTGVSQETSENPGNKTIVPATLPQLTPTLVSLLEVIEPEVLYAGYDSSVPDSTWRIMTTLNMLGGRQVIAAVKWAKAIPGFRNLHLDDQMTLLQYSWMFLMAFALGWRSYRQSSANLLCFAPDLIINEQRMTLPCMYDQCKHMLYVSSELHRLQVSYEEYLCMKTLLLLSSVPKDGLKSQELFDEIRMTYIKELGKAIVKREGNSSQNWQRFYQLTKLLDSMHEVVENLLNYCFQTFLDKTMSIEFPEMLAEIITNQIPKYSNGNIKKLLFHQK

Assay [13] is described as follows: ATG_M_32_TRANS: Attagene TRANS-FACTORIAL HepG2 Assay for M32 Transcription Factor (Internal Marker) (AID 2282984).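 Also: transcript level of a background control reporter unit measured by RT-PCR and capillary electrophoresis.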 The note with it: HepG2 Attagene TRANS M32 internal marker reporter. An outline of the steps:
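Internal background reporter in transfected HepG2: after 24 h chemical exposure, RNA reverse-transcribed, reporter cDNA amplified, fluorescently labelled and HpaI-cut, then sized by capillary electrophoresis. Gain of signal fitted against DMSO control.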

The target in assay [14] is Nuclear receptor subfamily 4 group A member 2 (Homo sapiens) (UniProt P43354). The assay can be described thus: ATG_NURR1_TRANS: Attagene TRANS-FACTORIAL HepG2 Assay for human Nuclear Receptor Related Protein 1 (NURR1) (AID 2282985). The note with it: HepG2 Attagene TRANS reporter, mRNA readout. The method in brief:
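Reporter transcript induction, measured by RT-PCR with fluorescent labelling, HpaI digestion and capillary electrophoresis, after 24 hr dosing of human HepG2 cells transiently expressing an exogenous NR-Gal4 fusion with GAL4-UAS-driven reporters; DMSO as baseline.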

Assay [15] can be described thus: ATG_M_19_TRANS: Attagene TRANS-FACTORIAL HepG2 Assay for M19 Transcription Factor (Internal Marker) (AID 2282974). The note with it: HepG2 Attagene TRANS-FACTORIAL M19 internal marker reporter. An outline of the steps:
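HepG2 transiently transfected with GAL4-UAS multiplex reporter constructs, exposed 24 h; reporter RNA quantified by RT-PCR, 6-FAM labeling, HpaI digestion and capillary electrophoresis; internal background marker fitted upward versus DMSO.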

Assay [16] in a line: ATG_GAL4_TRANS: Attagene TRANS-FACTORIAL HepG2 Assay for GAL4 (Internal Marker) (AID 2282976). The note with it: HepG2 Attagene TRANS GAL4 internal marker reporter. An outline of the steps: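 First, HepG2 cells were transfected with reporter units under GAL4-UAS control. Next, they were treated with chemical for 24 h. Finally, RNA was reverse-transcribed, PCR-amplified, FAM-labelled and resolved by capillary electrophoresis, with induction scored against DMSO.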

SMILES strings stand for the structures. Results filed as inconclusive are left out. Activity calls are given as the source filed them. The calls were made as follows, unless noted: active = hit-call score of the fitted dose curve at least 0.9, where 1 is the maximum; inconclusive = response in the unintended direction; inactive = score below 0.9.

Chain of Oxysterols receptor LXR-alpha (Homo sapiens) (Q13133 whole entry, looked up, the tested form may be a part): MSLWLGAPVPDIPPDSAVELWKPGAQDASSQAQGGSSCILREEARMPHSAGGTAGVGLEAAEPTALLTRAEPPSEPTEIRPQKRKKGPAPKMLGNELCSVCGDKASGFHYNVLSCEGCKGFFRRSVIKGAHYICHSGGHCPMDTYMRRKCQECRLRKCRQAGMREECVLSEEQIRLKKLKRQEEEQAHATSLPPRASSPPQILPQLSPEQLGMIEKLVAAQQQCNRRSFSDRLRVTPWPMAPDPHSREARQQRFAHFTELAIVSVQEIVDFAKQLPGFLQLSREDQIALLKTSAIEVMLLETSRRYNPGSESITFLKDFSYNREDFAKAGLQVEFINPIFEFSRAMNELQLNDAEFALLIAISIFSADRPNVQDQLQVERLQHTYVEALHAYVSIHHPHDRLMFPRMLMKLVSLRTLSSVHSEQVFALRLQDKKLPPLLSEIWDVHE
Chain of Oxysterols receptor LXR-beta (Homo sapiens) (P55055 whole entry, looked up, the tested form may be a part): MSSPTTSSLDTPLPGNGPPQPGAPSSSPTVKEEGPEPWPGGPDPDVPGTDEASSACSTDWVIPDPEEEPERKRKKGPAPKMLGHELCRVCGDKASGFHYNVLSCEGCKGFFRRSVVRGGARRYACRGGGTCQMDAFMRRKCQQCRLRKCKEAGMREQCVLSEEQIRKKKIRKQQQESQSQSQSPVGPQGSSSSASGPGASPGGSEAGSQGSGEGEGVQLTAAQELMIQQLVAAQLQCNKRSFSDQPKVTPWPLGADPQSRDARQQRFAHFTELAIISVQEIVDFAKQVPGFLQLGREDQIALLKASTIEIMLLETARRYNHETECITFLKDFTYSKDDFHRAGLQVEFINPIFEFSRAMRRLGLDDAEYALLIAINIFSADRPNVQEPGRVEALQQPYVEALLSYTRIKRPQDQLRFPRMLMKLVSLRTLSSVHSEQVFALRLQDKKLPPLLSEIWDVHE
Chain of X-box-binding protein 1 (Homo sapiens) (P17861 whole entry, looked up, the tested form may be a part): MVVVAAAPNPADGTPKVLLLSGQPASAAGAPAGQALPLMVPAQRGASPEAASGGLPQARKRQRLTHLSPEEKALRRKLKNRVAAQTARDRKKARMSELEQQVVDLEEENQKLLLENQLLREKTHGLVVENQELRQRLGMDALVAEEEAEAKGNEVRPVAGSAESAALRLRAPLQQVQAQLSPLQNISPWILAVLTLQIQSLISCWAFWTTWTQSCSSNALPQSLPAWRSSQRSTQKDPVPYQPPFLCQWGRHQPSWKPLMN
Chain of Bile acid receptor (Homo sapiens) (Q96RI1 whole entry, looked up, the tested form may be a part): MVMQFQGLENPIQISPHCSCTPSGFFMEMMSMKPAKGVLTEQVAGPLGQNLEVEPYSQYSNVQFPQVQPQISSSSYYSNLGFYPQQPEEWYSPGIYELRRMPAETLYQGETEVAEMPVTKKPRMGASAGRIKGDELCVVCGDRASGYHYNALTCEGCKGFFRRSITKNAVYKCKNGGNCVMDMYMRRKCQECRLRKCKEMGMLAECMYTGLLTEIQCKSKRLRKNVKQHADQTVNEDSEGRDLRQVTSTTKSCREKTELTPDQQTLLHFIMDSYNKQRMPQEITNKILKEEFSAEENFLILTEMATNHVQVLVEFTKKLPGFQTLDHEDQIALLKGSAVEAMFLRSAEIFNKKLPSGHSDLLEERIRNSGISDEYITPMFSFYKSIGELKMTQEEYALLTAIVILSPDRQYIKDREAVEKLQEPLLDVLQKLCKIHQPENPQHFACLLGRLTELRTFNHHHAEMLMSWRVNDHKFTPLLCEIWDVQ
Chain of Nuclear receptor subfamily 4 group A member 2 (Homo sapiens) (P43354 whole entry, looked up, the tested form may be a part): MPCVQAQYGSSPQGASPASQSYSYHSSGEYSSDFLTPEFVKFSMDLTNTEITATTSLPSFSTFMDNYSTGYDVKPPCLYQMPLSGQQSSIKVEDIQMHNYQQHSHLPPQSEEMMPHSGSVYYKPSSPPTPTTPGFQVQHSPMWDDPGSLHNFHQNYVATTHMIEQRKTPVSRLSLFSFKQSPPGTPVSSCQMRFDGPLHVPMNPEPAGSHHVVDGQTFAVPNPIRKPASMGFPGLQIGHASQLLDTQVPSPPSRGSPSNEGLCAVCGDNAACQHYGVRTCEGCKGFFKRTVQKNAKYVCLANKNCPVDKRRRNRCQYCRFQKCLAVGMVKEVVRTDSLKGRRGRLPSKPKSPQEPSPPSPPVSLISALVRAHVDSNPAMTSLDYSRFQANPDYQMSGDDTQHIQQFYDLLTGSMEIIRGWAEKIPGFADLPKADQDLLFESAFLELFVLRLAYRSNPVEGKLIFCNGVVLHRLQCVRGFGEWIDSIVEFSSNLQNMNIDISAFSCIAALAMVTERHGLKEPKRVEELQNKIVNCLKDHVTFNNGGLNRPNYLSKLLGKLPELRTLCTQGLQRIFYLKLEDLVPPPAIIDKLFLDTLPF
Chain of Transcriptional activator Myb (Homo sapiens) (P10242 whole entry, looked up): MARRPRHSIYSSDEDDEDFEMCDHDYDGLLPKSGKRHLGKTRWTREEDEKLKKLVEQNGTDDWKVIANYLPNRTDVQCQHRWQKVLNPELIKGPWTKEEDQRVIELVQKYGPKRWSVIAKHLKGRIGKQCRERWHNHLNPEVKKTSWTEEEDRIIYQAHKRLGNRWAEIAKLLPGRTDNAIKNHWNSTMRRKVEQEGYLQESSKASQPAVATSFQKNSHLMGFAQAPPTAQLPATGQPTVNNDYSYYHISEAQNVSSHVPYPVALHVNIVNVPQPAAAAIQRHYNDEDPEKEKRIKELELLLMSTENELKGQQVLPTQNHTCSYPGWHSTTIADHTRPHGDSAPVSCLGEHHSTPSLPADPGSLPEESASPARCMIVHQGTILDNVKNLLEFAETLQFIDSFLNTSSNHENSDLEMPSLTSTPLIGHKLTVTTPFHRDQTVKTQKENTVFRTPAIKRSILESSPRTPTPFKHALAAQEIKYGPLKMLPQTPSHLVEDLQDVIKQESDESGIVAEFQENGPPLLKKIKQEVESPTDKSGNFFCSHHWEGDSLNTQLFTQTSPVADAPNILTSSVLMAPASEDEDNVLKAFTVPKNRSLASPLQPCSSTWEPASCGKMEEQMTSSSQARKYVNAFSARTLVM
Chain of Nuclear respiratory factor 1 (Homo sapiens) (Q16656 whole entry, looked up): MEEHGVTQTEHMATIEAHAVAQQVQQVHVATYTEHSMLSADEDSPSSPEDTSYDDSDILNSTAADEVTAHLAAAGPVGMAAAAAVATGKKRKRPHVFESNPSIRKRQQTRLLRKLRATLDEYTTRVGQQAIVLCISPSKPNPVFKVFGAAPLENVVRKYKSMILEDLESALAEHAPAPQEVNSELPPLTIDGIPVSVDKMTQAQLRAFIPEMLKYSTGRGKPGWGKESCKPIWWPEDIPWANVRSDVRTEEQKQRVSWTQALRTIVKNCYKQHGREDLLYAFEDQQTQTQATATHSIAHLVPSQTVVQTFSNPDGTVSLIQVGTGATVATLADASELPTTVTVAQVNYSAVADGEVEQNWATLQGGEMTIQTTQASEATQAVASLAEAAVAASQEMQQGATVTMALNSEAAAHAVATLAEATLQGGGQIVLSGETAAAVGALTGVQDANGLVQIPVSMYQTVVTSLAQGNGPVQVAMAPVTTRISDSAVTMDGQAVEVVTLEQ
Chain of Hepatocyte nuclear factor 4-alpha (Homo sapiens) (P41235 whole entry, looked up, the tested form may be a part): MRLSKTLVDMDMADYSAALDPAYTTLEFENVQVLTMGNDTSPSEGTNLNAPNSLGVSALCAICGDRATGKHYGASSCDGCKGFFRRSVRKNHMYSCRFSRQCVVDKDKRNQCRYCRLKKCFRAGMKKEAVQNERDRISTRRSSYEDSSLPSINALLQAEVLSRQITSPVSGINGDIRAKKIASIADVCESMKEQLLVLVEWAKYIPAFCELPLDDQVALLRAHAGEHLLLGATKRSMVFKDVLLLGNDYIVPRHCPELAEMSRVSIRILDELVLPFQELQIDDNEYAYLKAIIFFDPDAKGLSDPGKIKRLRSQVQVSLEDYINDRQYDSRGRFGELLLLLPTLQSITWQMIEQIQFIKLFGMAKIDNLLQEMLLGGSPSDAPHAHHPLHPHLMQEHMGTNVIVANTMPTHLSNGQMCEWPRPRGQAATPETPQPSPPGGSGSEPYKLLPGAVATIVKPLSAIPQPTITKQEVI

Regarding `Cc1ccc(N)c(S(=O)(=O)O)c1`, the compound was classed as inactive in assay [1], in assay [2], in assay [3], in [4], in assay [5] and in assay [6]. For the same compound, the compound was classed as inactive in assay [7], in [8], in assay [9], in assay [10] and in [11].

One may read the AC50 as the concentration giving half of the maximal activity seen. As to `O=C(CC(=O)c1ccccc1)c1ccccc1`, the outcome in assay [1], in assay [2], in assay [3], in [12], in assay [5] and in [9] was inactive. Besides, the compound was classed as inactive in [13] and in assay [14]. In addition, the AC50 in assay [4] was 45.1 µM (active); in assay [10] it was 100 µM (active); in assay [11] it was 176 µM (active).

For the compound `CC(C)(C)OC(=O)c1ccc(O)cc1`, the result in assay [1], in [2], in assay [12], in [5], in [6] and in assay [7] was inactive. Besides, the call in assay [8], in assay [9], in assay [14], in assay [10] and in assay [11] was inactive. The concentration at half-maximal activity (AC50) in assay [3] was 45.4 µM (active); in assay [4], 70.3 µM (active).

Consider `CC=Cc1ccc(OC)c(OC)c1`, for which the compound was classed as inactive in assay [1], in assay [2], in assay [3], in assay [15], in [5] and in [6]. The result in assay [8], in [13], in [14], in assay [10] and in assay [11] was inactive.

Regarding `O=C(CS)OCCOC(=O)CS`, the AC50 in assay [1] was 62.2 µM (active); in [14], 52.4 µM (active). Also, the outcome in assay [2], in assay [3], in assay [16], in [5], in assay [8] and in [9] was inactive. Besides, the outcome in [11] was inactive.

Regarding `CN(C)C(=O)Nc1ccc(Oc2ccc(Cl)cc2)cc1`, the result in [1], in assay [2], in assay [3], in assay [4], in assay [12] and in [7] was inactive. Further, the result in assay [9], in assay [13], in assay [14], in assay [10] and in [11] was inactive.

For the compound `O=C1CCCC=CCCCCCCCCCC1`, the compound was called inactive in assay [1], in assay [2], in assay [5], in assay [6], in [9] and in assay [10]. Moreover, in assay [11], the result was inactive. In addition, the AC50 was 18.4 µM (active) in assay [3], 55.6 µM (active) in assay [4] and 26.5 µM (active) in assay [14].

Regarding `CC(C=O)Cc1ccc(C(C)(C)C)cc1` (stereo not given), the call in assay [1], in assay [2], in assay [3], in assay [4], in assay [12] and in assay [5] was inactive. Besides, the compound was called inactive in assay [6], in assay [9], in [13], in assay [10] and in assay [11].

`CCCCCCCCCCCCCCN(CCO)CCO`: the outcome in assay [1], in assay [2], in assay [3], in [4], in assay [6] and in [7] was inactive. The call in [8], in assay [14], in assay [10] and in assay [11] was inactive. Moreover, the AC50 in [9] was 162 µM (active).

Consider `CCC1(C)NC(=O)NC1=O` (stereo not given), for which the compound was classed as inactive in assay [1], in assay [2], in [3], in [15], in [16] and in [5]. The outcome in [6], in assay [7], in [9], in [10] and in assay [11] was inactive.

For the compound `OCc1cccc(Oc2ccccc2)c1`, the compound was classed as inactive in [1], in [2], in assay [3], in assay [15], in assay [16] and in assay [5]. The call in assay [8], in assay [9], in assay [13], in [10] and in [11] was inactive.
